Test results from PubChem BioAssay (NCI).
The panel holds about 83,000 compounds, 20% with a hit somewhere; the sample as a whole holds those more often.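 Testing used 96-well plates and a 48-hour single-concentration exposure. Example: -40 means 40% of the starting cells died.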 The source made the active and inactive calls. The calls were made as follows: active = growth percent below 10; inactive = the rest.

How the values were obtained:
Test in all cases: NCI-60 one-dose screen, 48 h (100 = growth as untreated, 0 = no growth, -100 = all killed)
Conditions in all cases: 10 µM unless noted
NCI-H23 lung = test system: NCI-H23 lung
NCI-H226 lung = test system: NCI-H226 lung
NCI-H322M lung = test system: NCI-H322M lung
HOP-62 NSCLC = test system: HOP-62 NSCLC
NCI-H460 lung = test system: NCI-H460 lung
HOP-92 NSCLC = test system: HOP-92 NSCLC
NCI-H522 lung = test system: NCI-H522 lung
A549/ATCC NSCLC = test system: A549/ATCC NSCLC
786-0 renal = test system: 786-0 renal
COLO 205 colon = test system: COLO 205 colon
DU-145 prostate = test system: DU-145 prostate
K-562 leukemia = test system: K-562 leukemia
MALME-3M melanoma = test system: MALME-3M melanoma
MDA-MB-231 breast = test system: MDA-MB-231 breast
RXF 393 renal = test system: RXF 393 renal
SF-268 CNS = test system: SF-268 CNS
SF-295 CNS = test system: SF-295 CNS
SF-539 CNS = test system: SF-539 CNS
UACC-257 melanoma = test system: UACC-257 melanoma
M14 melanoma = test system: M14 melanoma

Measured: growth

Cc1ccccc1-n1c(/C=C\c2ccccn2)nc2ccccc2c1=O
inactive: NCI-H23 lung 55.5% | NCI-H226 lung 97.8% | NCI-H322M lung 44.9% | HOP-62 NSCLC 107% | NCI-H460 lung 68% | HOP-92 NSCLC 41.2% | NCI-H522 lung 54.8% | A549/ATCC NSCLC 80.4% | COLO 205 colon 94.2% | DU-145 prostate 21.3% | K-562 leukemia 23.8% | MALME-3M melanoma 59.5% | MDA-MB-231 breast 77.1% | SF-268 CNS 61.7% | SF-295 CNS 74.4% | SF-539 CNS 82.8% | UACC-257 melanoma 81.8% | M14 melanoma 64.9%
active: 786-0 renal -1.31% | RXF 393 renal 7.42%

CC/C(=C(\c1ccc(OCCN2CCOCC2)cc1)c1ccc(OC(=O)Cc2ccccc2)cc1)c1ccc(Cl)cc1
inactive: NCI-H23 lung 104% | NCI-H226 lung 106% | NCI-H322M lung 87.9% | HOP-62 NSCLC 103% | NCI-H460 lung 106% | HOP-92 NSCLC 94.4% | NCI-H522 lung 92.8% | A549/ATCC NSCLC 101% | 786-0 renal 107% | COLO 205 colon 120% | DU-145 prostate 101% | K-562 leukemia 82.4% | MALME-3M melanoma 95.1% | MDA-MB-231 breast 109% | RXF 393 renal 114% | SF-268 CNS 94.1% | SF-295 CNS 99.4% | SF-539 CNS 105% | UACC-257 melanoma 107% | M14 melanoma 102%

C/C(=C\c1ccn(-c2ccc(N)c(C(F)(F)F)c2)n1)[C@@H]1C[C@@H]2O[C@]2(C)CCC[C@H](C)[C@H](O)[C@@H](C)C(=O)C(C)(C)[C@@H](O)CC(=O)O1
inactive: NCI-H23 lung 32.9% | NCI-H226 lung 52% | NCI-H322M lung 23.2% | HOP-62 NSCLC 41% | NCI-H460 lung 12.7% | HOP-92 NSCLC 52.4% | NCI-H522 lung 30.3% | A549/ATCC NSCLC 31.1% | 786-0 renal 27.4% | K-562 leukemia 11.9% | MALME-3M melanoma 51.7% | MDA-MB-231 breast 22.8% | SF-268 CNS 36% | SF-295 CNS 15.1% | UACC-257 melanoma 64.3% | M14 melanoma 21.7%
active: COLO 205 colon -16.5% | DU-145 prostate -12.7% | RXF 393 renal 8.01% | SF-539 CNS -8.5%

CC[C@H](C)[C@H](NC(=O)[C@H]1CCCCN1C)C(=O)N(C)[C@H](C[C@@H](OC(C)=O)c1nc(C(=O)N[C@@H](Cc2ccccc2)C[C@H](C)C(=O)O)cs1)C(C)C
inactive: NCI-H23 lung 25.9% | NCI-H226 lung 11.6% | NCI-H322M lung 51.5% | HOP-62 NSCLC 12.2% | NCI-H460 lung 11% | HOP-92 NSCLC 14.8% | A549/ATCC NSCLC 10.2% | 786-0 renal 15.6% | MALME-3M melanoma 55.2% | MDA-MB-231 breast 28.2% | RXF 393 renal 35.3% | SF-268 CNS 34.2% | UACC-257 melanoma 49.3%
active: NCI-H522 lung -47.1% | COLO 205 colon -80.3% | DU-145 prostate 4.56% | K-562 leukemia 7.63% | SF-295 CNS 8.04% | SF-539 CNS -10.5% | M14 melanoma 8.87%

CCCCCCCCCCCCCCCCCC1OCC(COC(=O)O[C@@H](C(=O)O[C@H]2C[C@@]3(O)[C@@H](OC(=O)c4ccccc4)[C@@H]4[C@]5(OC(C)=O)CO[C@@H]5C[C@H](O)[C@@]4(C)C(=O)[C@H](OC(C)=O)C(=C2C)C3(C)C)[C@@H](NC(=O)c2ccccc2)c2ccccc2)O1 (stereo not given in full)
inactive: NCI-H23 lung 40.3% | NCI-H226 lung 53.4% | NCI-H322M lung 58.8% | HOP-62 NSCLC 60.5% | NCI-H460 lung 18.2% | HOP-92 NSCLC 94.8% | NCI-H522 lung 48.6% | A549/ATCC NSCLC 53.2% | 786-0 renal 80.9% | COLO 205 colon 24.7% | DU-145 prostate 44.4% | K-562 leukemia 18.8% | MALME-3M melanoma 59.3% | MDA-MB-231 breast 81.8% | RXF 393 renal 28.1% | SF-268 CNS 59.1% | SF-295 CNS 48.4% | SF-539 CNS 51.2% | UACC-257 melanoma 69.8% | M14 melanoma 37.8%

COc1ccc2c(c1)c(-c1nc(-c3c[nH]c4ncccc34)cs1)cn2CCCCN1CCOCC1
inactive: NCI-H23 lung 69.9% | NCI-H226 lung 70.3% | NCI-H322M lung 57.2% | HOP-62 NSCLC 37.1% | HOP-92 NSCLC 43% | NCI-H522 lung 39.9% | A549/ATCC NSCLC 49.7% | DU-145 prostate 48.9% | MDA-MB-231 breast 23.4% | RXF 393 renal 31.9% | SF-268 CNS 52.4% | SF-295 CNS 13.1% | SF-539 CNS 49.3% | UACC-257 melanoma 79.5%
active: NCI-H460 lung 4.29% | 786-0 renal -43.7% | COLO 205 colon -100% | K-562 leukemia -65.2% | MALME-3M melanoma -66.7% | M14 melanoma -53.5%
